In PubChem BioAssay (NCI):
The panel holds about 79,000 compounds, 15% with a hit somewhere; the sample as a whole holds those more often. Unmarked numbers belong to inactive results. The source made the active and inactive calls. Cut-off read from the data, not from the text of the source: active = growth inhibition above about 70%; inactive = the rest.

Key:
[1] = NCI Yeast Anticancer Drug Screen. Data for the rad50 strain (AID 155);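 note: 0% = growth of vehicle-only cultures of the same strain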; conditions: S. cerevisiae rad50 strain growth inhibition; at 50.0 µM; stronger effect = higher value
Outline: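 Relative growth inhibition (compound vs vehicle) was measured in yeast with a defined repair-gene alteration.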

[2] = NCI Yeast Anticancer Drug Screen. Data for the mec2-1 strain (AID 157); conditions: S. cerevisiae mec2-1 strain, at 50.0 µM, stronger effect = higher value
Outline: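 Vehicle-treated cultures served as reference for growth inhibition of compound-exposed mec2-1 yeast.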

[3] = NCI Yeast Anticancer Drug Screen. Data for the sgs1 mgt1 strain (AID 161);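 note: 0% = growth of cultures given vehicle only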; conditions: S. cerevisiae sgs1 mgt1 strain, at 50.0 µM, stronger effect = higher value
Outline: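 Genetically altered yeast, compound exposure, growth inhibition relative to vehicle.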

[4] = NCI Yeast Anticancer Drug Screen. Data for the cln2 rad14 strain (AID 165);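 note: 0% = growth equal to vehicle treated cultures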; conditions: S. cerevisiae cln2 rad14 strain, at 50.0 µM, stronger effect = higher value
Outline: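 Each compound was tested on cln2 rad14 yeast. Inhibition of growth was calculated against vehicle-exposed controls.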

[5] = NCI Yeast Anticancer Drug Screen. Data for the bub3 strain (AID 167); conditions: S. cerevisiae bub3 mutant strain, at 50.0 µM, stronger effect = higher value
Outline: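 Screening used yeast with an engineered genetic alteration affecting cell cycle control. Compound-exposed cultures were compared with vehicle cultures, and reduced growth was taken as inhibition.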

[6] = NCI Yeast Anticancer Drug Screen. Data for the mlh1 rad18 strain (AID 175); conditions: S. cerevisiae mlh1 rad18 strain growth inhibition; at 50.0 µM; stronger effect = higher value
Outline: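 Vehicle-treated cultures served as the reference for growth inhibition in a yeast strain carrying DNA damage repair alterations exposed to each compound.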

SMILES	growth inhibition [1]	growth inhibition [2]	growth inhibition [3]	growth inhibition [4]	growth inhibition [5]	growth inhibition [6]
CCN(CC)CCCC(C)NC(=O)c1ccc2c(c1)C(=O)c1ccccc1C2=O (stereo not drawn)	6%	19.1%	16.9%	36.4%	-17.7%	-33.9%
COC(=O)C(CC(=O)c1ccc2ccccc2c1)OC (stereo not drawn)	-1.85%	-9.1%	7.2%	-76.7%	6.35%	-9.55%
CN(C)C(=S)S(=O)(=O)c1ccc([N+](=O)[O-])cc1	26.8%	14.7%	23.6%	-7.4%	31.6%	92.3% (active)
O=C(Cl)c1cc2ccccc2c2c(=O)c3ccc4cc5ccccc5cc4c3[nH]c12	-51.6%	-3.2%	-10.4%	-53.8%	-13.2%	-11.6%
COC(=O)C1=C(O)C(C(=O)OC)[C@@]2(O)[C@@H](C(=O)OC)CC[C@@H]1[C@@H]2C(=O)OC (stereo partly drawn)	-1.45%	-9.1%	-13.8%	3%	-3.5%	8.95%
CC(CN(C)C)/C(=N\Nc1ccccc1)c1ccccc1 (stereo not drawn)	16.5%	10%	29.2%	1.1%	-7.85%	35.4%
CCc1nc(Nc2cccc(C)c2)c2cnn(-c3ccccc3)c2n1	-0.85%	-15.6%	-2.3%	-22.5%	-3.05%	-13.8%
CC1=CC(=O)c2cc(C)ccc2C1=O	6.1%	-15%	-8.35%	-32.5%	-2.95%	-3.25%
CC1CNC(=O)C(=O)N1 (stereo not drawn)	-14.7%	-1.8%	1.75%	-13.4%	-10.9%	-8.05%
CCOc1c(C(=O)O)cnc2ccccc12	-6.2%	19.5%	-6.2%	-38.9%	-19.6%	-0.75%
CN(C)CCC(=O)Cc1ccccc1	-8.8%	-12.3%	-4.55%	-8.15%	-26.1%	0.95%
O=C1c2ccccc2C(=O)C1(Cl)C(Cl)c1ccc([N+](=O)[O-])cc1 (stereo not drawn)	99.3% (active)	98.9% (active)	99.6% (active)	99.1% (active)	99.3% (active)	99.5% (active)
CN(C)C12CCC(c3ccccc31)c1ccccc12	29.8%	20.8%	27.4%	8.6%	36.5%	4.25%
CC(C)c1ccc(CN)cc1	-23.4%	-39.2%	-29.8%	6.5%	-36.8%	-17.5%
CCOC(=O)/C(C#N)=C/c1c(-c2ccccc2)nn2ccccc12	42.6%	26.6%	28.1%	-2.4%	-7.7%	20.6%
O=C(Nc1ccc(Cl)cc1)Nc1nnc(-c2ccc(-c3nnc(NC(=O)Nc4ccc(Cl)cc4)o3)cc2)o1	28.4%	0.4%	26.4%	-34.3%	18%	21.6%
COc1cccc(N2C(=O)c3c(c4[nH]c5ccccc5c4c4ccc(C(C)(C)C)cc34)C2=O)c1	-19.2%	-15.1%	-15.4%	18.3%	-34%	-12.1%
CC(=O)OC1CC(O)CC2=CCC3C4CCC(C(C)(O)C(O)CC5COC(=O)C5C)C4(C)CCC3C21C (stereo not drawn)	6.8%	5.4%	14.6%	3.45%	-32.1%	-30.1%
Nc1c(Br)cc(Br)c2c1CCC2	10.6%	5.9%	10.6%	1.4%	8.8%	15.8%

SMILES	growth inhibition [1]	growth inhibition [2]	growth inhibition [3]	growth inhibition [4]	growth inhibition [5]	growth inhibition [6]
NNC(=O)CSCC(=O)NN	-1.9%	-2.05%	-3.25%	-9.75%	1.2%	-5.35%
O=C(O)CCc1ccc2c(c1)OCO2	-2.1%	-24.1%	-5.85%	-5.4%	-34.1%	-11.4%
COc1cc(C(C)S(=O)(=O)c2ccc(C)cc2)ccc1O (stereo not drawn)	-2.95%	-9.3%	8.65%	6.5%	3.2%	9.45%
CC(=O)/C=C1\N(C)c2ccccc2C1(C)C	2.1%	-12.3%	-2.05%	-8.55%	-2.9%	-10.9%
O=C(O)C1CCCN1Cc1ccc2c(c1)OCO2 (stereo not drawn)	-5.1%	-19.6%	-34%	-3.5%	-40.8%	-36.8%
CCC1(C)OCC(C)(C)C(C(C)C)O1 (stereo not drawn)	-13.7%	3%	-17.4%	-62.5%	-39.6%	-14.6%
c1ccc(N=C(N2CCCC2)N(CCN2CCCC2)c2ccccc2)cc1	-39.4%	-58.1%	-36.4%	1.35%	-14.2%	-28.2%
CCOC(=O)CC(=O)C(=O)OCC	2.05%	-4.75%	-4.8%	-25.6%	-18%	-27.2%
C=CCc1cc(OC)c(O)c(C(=O)OCC)c1	-2.35%	-12.8%	-3.25%	1.3%	7.65%	-2.15%
COc1ccc(C2SC(N)=Nc3c2c(C)nn3C(=O)c2ccccc2O)cc1 (stereo not drawn)	15.9%	10.1%	40.5%	5.85%	49.1%	29.4%
N#CCc1nc(-c2ccccc2)n[nH]1	11.2%	4.55%	13.1%	5.6%	4.5%	11.7%
OC(c1cc(C(F)(F)F)nc2c(Cl)cc(Cl)cc12)C1CCCCN1 (stereo not drawn)	7.2%	-22.4%	-5%	-3.4%	8.75%	22.9%
CC(=O)Oc1ccccc1C=C(C(=O)O)C(=O)O	-7.7%	-11.5%	-8.1%	-20.7%	-9.2%	-10.9%
CCN(CC)CC(O)Cn1cnc2c(=S)nc[nH]c21 (stereo not drawn)	8.7%	-4.05%	-3.45%	4.9%	1.45%	-4.45%
S=C(Nc1cccc2ccccc12)N1CCCCC1	51.7%	39%	50.7%	18.1%	61%	35.7%
O=CCCn1[nH]c(=O)ccc1=O	2.4%	-4.65%	15.9%	20.2%	25.1%	12.9%
COc1cc(OC)cc(C2OC3=C(Nc4ccccc4N3)C2=O)c1 (stereo not drawn)	12.8%	16.1%	23.2%	19.4%	19.4%	28.1%
CC(Oc1ccc2ccccc2c1I)C(=O)O (stereo not drawn)	27.9%	12.8%	37.8%	18.6%	57.4%	36.8%
Cc1nc(N)nc(N)c1N1CCN(c2ccc(C(=O)NC(C(=O)O)C(=O)O)cc2)CC1	-4.8%	-15.6%	-25.8%	4.55%	-38.2%	-37.8%
